# Values without a mark were called inactive. The source made the active and inactive calls. The call rests on the fitted dose curve; in most records, active means well fitted inhibition curve with a large enough effect; inconclusive means small, poorly fitted or top-dose-only effect; inactive means flat fitted curve, though single readings scatter.
# Molecular target: DNA dC->dU-editing enzyme APOBEC-3G (Homo sapiens) (UniProt Q9HC16)
# Assay: qHTS for inhibitors of Vif-A3G interactions: Validation (AID 588379); further: 0% is about no effect
# Conditions: Vif-A3G protein interaction assay; series mostly up to 46.1 µM; activity change, negative = inhibition: at the top concentration
# In short: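 Yellow fluorescence (Ex 488, Em 500-530) of Vif-coexpressing HeLa A3G-eYFP cells, scanned by Acumen cytometer, reports blocked A3G degradation. Cells plated at 700/well overnight at 37 deg C before compound addition, then a further overnight compound incubation at 37 deg C.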
# Sequence of DNA dC->dU-editing enzyme APOBEC-3G (Homo sapiens) (Q9HC16 whole entry, looked up): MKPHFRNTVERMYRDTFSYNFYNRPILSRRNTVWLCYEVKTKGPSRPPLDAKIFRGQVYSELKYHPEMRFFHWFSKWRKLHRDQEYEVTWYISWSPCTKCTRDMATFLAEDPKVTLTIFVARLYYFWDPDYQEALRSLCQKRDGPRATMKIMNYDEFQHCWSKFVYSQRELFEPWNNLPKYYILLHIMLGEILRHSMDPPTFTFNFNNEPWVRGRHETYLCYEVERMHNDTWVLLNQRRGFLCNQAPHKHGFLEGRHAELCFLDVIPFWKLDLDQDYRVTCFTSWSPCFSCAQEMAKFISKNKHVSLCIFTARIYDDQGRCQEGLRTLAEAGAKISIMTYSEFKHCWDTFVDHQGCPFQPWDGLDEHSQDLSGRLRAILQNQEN
SMILES,"activity change, negative = inhibition [%]",outcome
CN=C(NC#N)Nc1ccc(C2=NNC(=O)CC2C)cc1 (stereo not drawn),-0.416,
COc1cc(-c2ccc(=O)[nH]n2)ccc1OC(F)F,0.201,
CC(C)NC[C@@H](O)COc1cccc2ccccc12,,inactive
